# From PubChem BioAssay AID1159580 (chemical genetic matrix, 2015)
# Out of some 5,500 compounds screened, about 2,000 (36%) were called active. Inconclusive results (about 18%) are left out. The list shows a part of the results. A number with no mark means an inactive call. Rule as the data show it: active = normalized growth mostly below about 0.91 (no sharp cut-off); inconclusive = no clear call, values can overlap the other calls; inactive = mostly above about 0.92.
# Assay: chemical genetic growth profiling, strain panel (AID 1159580);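 also: tested at 20 µM; growth read once vehicle control cultures reached saturation at 30 °C; 1 = growth at the plate median or of vehicle wells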
# Conditions: S. cerevisiae deletion strains, growth OD
smiles,measurement,setting,value
Cc1nc([N+](=O)[O-])cn1CC(=O)c1ccc(Cl)cc1,normalized growth,"locus YAR019C, strain CDC15, stronger effect = lower value",0.973
same,normalized growth,"locus YBL105C, strain PKC1, stronger effect = lower value",0.97
same,normalized growth,"locus YBR135W, strain CKS1, stronger effect = lower value",0.982
same,normalized growth,"locus YBR136W, strain MEC1, stronger effect = lower value",0.973
same,normalized growth,"locus YBR160W, strain CDC28, stronger effect = lower value",0.984
same,normalized growth,"locus YDL017W, strain CDC7, stronger effect = lower value",0.981
same,normalized growth,"locus YDL028C, strain MPS1, stronger effect = lower value",0.969
same,normalized growth,"locus YDL101C, strain DUN1, stronger effect = lower value",0.978
same,normalized growth,"locus YDL108W, strain KIN28, stronger effect = lower value",0.963
same,normalized growth,"locus YDL132W, strain cdc53, stronger effect = lower value",0.976
same,normalized growth,"locus YDL214C, strain PRR2, stronger effect = lower value",0.927
same,normalized growth,"locus YDR052C, strain DBF4, stronger effect = lower value",0.964
same,normalized growth,"locus YDR054C, strain cdc34, stronger effect = lower value",0.973
same,normalized growth,"locus YDR226W, strain ADK1, stronger effect = lower value",0.972
same,normalized growth,"locus YDR477W, strain SNF1, stronger effect = lower value",0.938
same,normalized growth,"locus YER123W, strain YCK3, stronger effect = lower value",0.782
same,normalized growth,"locus YER133W, strain GLC7, stronger effect = lower value",0.94
same,normalized growth,"locus YFL009W, strain cdc4, stronger effect = lower value",0.982
same,normalized growth,"locus YFL029C, strain CAK1, stronger effect = lower value",0.971
same,normalized growth,"locus YFR003C, strain YPI1, stronger effect = lower value",0.979
same,normalized growth,"locus YFR019W, strain FAB1, stronger effect = lower value",0.901
same,normalized growth,"locus YFR028C, strain CDC14, stronger effect = lower value",0.98
same,normalized growth,"locus YGR040W, strain KSS1, stronger effect = lower value",0.94
same,normalized growth,"locus YGR052W, strain FMP48, stronger effect = lower value",1.03
same,normalized growth,"locus YGR092W, strain DBF2, stronger effect = lower value",0.416 (active)
same,normalized growth,"locus YHR030C, strain SLT2, stronger effect = lower value",0.189 (active)
same,normalized growth,"locus YHR079C, strain IRE1, stronger effect = lower value",1.05
same,normalized growth,"locus YHR082C, strain KSP1, stronger effect = lower value",1.04
same,normalized growth,"locus YHR205W, strain SCH9, stronger effect = lower value",0.964
same,normalized growth,"locus YIL147C, strain SLN1, stronger effect = lower value",0.96
same,normalized growth,"locus YJL095W, strain BCK1, stronger effect = lower value",1.02
same,normalized growth,"locus YJL128C, strain PBS2, stronger effect = lower value",0.906
same,normalized growth,"locus YJL157C, strain FAR1, stronger effect = lower value",0.922
same,normalized growth,"locus YJR016C, strain ILV3, stronger effect = lower value",0.97
same,normalized growth,"locus YJR066W, strain TOR1 (second series), stronger effect = lower value",0.898
same,normalized growth,"locus YJR066W, strain TOR1, stronger effect = lower value",1.04
same,normalized growth,"locus YKL048C, strain ELM1, stronger effect = lower value",0.966
same,normalized growth,"locus YKL067W, strain YNK1, stronger effect = lower value",0.947
same,normalized growth,"locus YKL101W, strain HSL1, stronger effect = lower value",0.954
same,normalized growth,"locus YKL193C, strain SDS22, stronger effect = lower value",0.969
same,normalized growth,"locus YKL203C, strain TOR2, stronger effect = lower value",1.02
same,normalized growth,"locus YLR113W, strain HOG1, stronger effect = lower value",0.539 (active)
same,normalized growth,"locus YLR133W, strain CKI1, stronger effect = lower value",0.962
same,normalized growth,"locus YLR403W, strain SFP1, stronger effect = lower value",0.941
same,normalized growth,"locus YML070W, strain DAK1, stronger effect = lower value",0.904
same,normalized growth,"locus YMR001C, strain CDC5, stronger effect = lower value",0.976
same,normalized growth,"locus YMR205C, strain PFK2 (second series), stronger effect = lower value",0.966
same,normalized growth,"locus YMR277W, strain FCP1, stronger effect = lower value",0.964
same,normalized growth,"locus YNL006W, strain LST8, stronger effect = lower value",0.983
same,normalized growth,"locus YNL020C, strain ARK1, stronger effect = lower value",0.959
same,normalized growth,"locus YNL161W, strain CBK1, stronger effect = lower value",0.971
same,normalized growth,"locus YNL183C, strain NPR1, stronger effect = lower value",1
same,normalized growth,"locus YNL207W, strain RIO2, stronger effect = lower value",0.965
same,normalized growth,"locus YNL222W, strain SSU72, stronger effect = lower value",0.977
same,normalized growth,"locus YNL307C, strain MCK1 (second series), stronger effect = lower value",0.967
same,normalized growth,"locus YOL078W, strain AVO1, stronger effect = lower value",0.969
same,normalized growth,"locus YOL136C, strain PFK27, stronger effect = lower value",0.927
same,normalized growth,"locus YOR061W, strain CKA2, stronger effect = lower value",0.94
same,normalized growth,"locus YOR119C, strain RIO1, stronger effect = lower value",0.985
same,normalized growth,"locus YOR231W, strain MKK1, stronger effect = lower value",1
same,normalized growth,"locus YOR329C, strain SCD5, stronger effect = lower value",0.977
same,normalized growth,"locus YPL031C, strain PHO85, stronger effect = lower value",0.949
same,normalized growth,"locus YPL153C, strain RAD53, stronger effect = lower value",0.916
same,normalized growth,"locus YPL204W, strain HRR25, stronger effect = lower value",0.921
same,normalized growth,"locus YPL209C, strain IPL1, stronger effect = lower value",0.984
same,normalized growth,"locus YPL256C, strain CLN2, stronger effect = lower value",1.01
same,normalized growth,"locus YPR025C, strain CCL1, stronger effect = lower value",0.985
same,normalized growth,"locus YPR106W, strain ISR1, stronger effect = lower value",0.982
same,normalized growth,"locus YPR111W, strain DBF20, stronger effect = lower value",0.989
same,normalized growth,"strain NNK1, stronger effect = lower value",0.979
same,normalized growth,"strain TSCII, stronger effect = lower value",0.969
